The record followed here is PubChem BioAssay.

The inhibition is the drop in the measured response relative to a control, in per cent.

Test [1] in a line: rapamycin-like changes in RPL19A-GFP expression – cell-based, S. cerevisiae, multiplex flow cytometry, primary screen (AID 1862; in the data active = percent of DMSO control GFP below about 86%;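 also: lower values mimic rapamycin by blocking the RPL19A rise seen in DMSO cells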). The settings on record: S. cerevisiae RPL19A-GFP strain, flow cytometry fluorescence, 3 h; at 10 µM; stronger effect = lower value. In general terms: Flow cytometry measures light scatter and fluorescence of single cells or particles in a stream.
Test [2] in a line: TOR pathway GLN3 branch reporter MEP2-GFP changes – S. cerevisiae, multiplex flow cytometry, primary screen (AID 1867;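 active = GFP response, as percent of the DMSO control, above the screen-wide mean plus 3 SD, about 139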;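 also: median GFP channel fluorescence of barcode-gated MEP2-GFP cells measured by flow cytometry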). The settings on record: S. cerevisiae MEP2-GFP strain, 3 h, at 10 µM, stronger effect = higher value, 100% means same as DMSO wells.
A short description of test [3]: TOR pathway RTG branch CIT2 reporter changes – S. cerevisiae, GFP fusion, multiplex flow cytometry, primary screen (AID 1870;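 active = percent response above a set limit, the screen-wide mean plus 3 SD, cut at about 130% in these data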;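 also: barcoded CIT2-GFP strain pooled with four other GFP strains with rapamycin as positive control; median GFP fluorescence per well over plate mean of DMSO wells so 100% = DMSO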). Conditions: S. cerevisiae CIT2-GFP expression, 3 h, at 10 µM, stronger effect = higher value.
Test [4] can be described thus: TOR pathway LAP4-GFP level changes – S. cerevisiae, multiplex flow cytometry, primary screen (AID 1873;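 active = GFP signal, as percent of the solvent control, above the screen mean plus 3 SD, about 149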). Conditions: S. cerevisiae LAP4-GFP expression, 3 h, at 10 µM, stronger effect = higher value.
Test [5] in a line: yeast AGP1-GFP level changes, GLN3 branch – cell-based, multiplex flow cytometry, S. cerevisiae, primary screen (AID 1887;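 active = GFP signal above the screen-wide mean plus 3 SD, that is over about 124.5% of the solvent control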;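 also: AGP1-GFP fusion strain of S. cerevisiae within a five-strain barcoded multiplex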). Conditions: 3 h, at 10 µM, stronger effect = higher value.
The nature of test [6]: reduced mouse 2C T cell binding to pMHC/ICAM-1 vesicles – MLPCN validation set, flow cytometry, LFA-1/ICAM-1 modulator project, pilot screen (AID 2523;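 active = response below a set limit, under 55% cells CD8-positive and vesicle-bound, and CD8 cells' 90th-percentile brightness under 279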;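 as to vesicle binding response: mean PE anti-B7-1 fluorescence of CD8+ cells relative to row control; 100% = QL9-loaded vesicles with DMSO vehicle in the same plate row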). Conditions: 2C mouse CD8+ T cells, at 7 µM, stronger effect = lower value; double positive events: measured here: CD8+/vesicle+ event percentage.
Test [7] addresses Integrin beta-1 (Homo sapiens) + Integrin alpha-4 (Homo sapiens) (UniProt P13612+P05556). The test is described as follows: alpha4beta1 integrin LIBS antibody binding reduction – U937 cells, HUTS-21 mAb, flow cytometry, validation set, VLA-4 allosteric modulator project, pilot screen (AID 2674;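 active = inhibition above 50%, about 3 SD of the validation set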;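 also: antibody binding induced by the VLA-4 ligand LDV present at three times its Kd; 0% = LDV ligand with antibody and no compound and 100% = antibody without LDV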). The settings on record: HUTS-21 LIBS mAb binding, at 6.7 µM, stronger effect = higher value, binding induced by LDV ligand.

The nature of test [8]: calorie-restriction mimetic ROS inhibitors, yeast – validation compound set, pilot screen (AID 2706;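 active = superoxide response below 65% of plate, a cut near 3 SD across the whole screen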;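 also: yeast exposed to compound for one week at 30 degrees C before staining; 100% = mean of all compound wells on the same plate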). The settings on record: S. cerevisiae aging, superoxide DHE fluorescence; at 10 µM; stronger effect = lower value.
In test [9] the target is Beta-adrenergic receptor kinase 1 (Homo sapiens) (UniProt P25098). The test is described as follows: GRK2 binders displacing RNA aptamer, biochemical, validation, human GRK2, bead flow cytometry (AID 488806;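 active = aptamer binding inhibition above 30%, about 3 SD of noise from non-fluorescent compounds; inactive = inhibition at or below 30%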). The settings on record: bead-bound GRK2, FAM-aptamer displacement, at 10 µM, stronger effect = higher value.
The target of test [10] is Beta-2 adrenergic receptor (Homo sapiens) (UniProt P07550). The experiment in a line: agonist-induced loss of surface beta2AR – cell-based, FAP fluorogen, flow cytometry, validation set, pilot screen (AID 504459;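 active = percent response above 42, roughly 3 SD of non-fluorescent test compounds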;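 also: agonist-driven loss of surface beta2AR via internalization measured by FAP dye flow cytometry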). Conditions: Am2.2-beta2AR cells, at 10 µM, stronger effect = higher value.
For test [11], the target named is AP-2 complex subunit beta (Homo sapiens) (UniProt P63010). The experiment in a line: beta-arrestin/AP2 interaction blockers – biochemical, validation set, GST-AP2 beads, flow cytometry, pilot screen (AID 504541;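 active = inhibition above 54%, about 3 SD of non-fluorescent compounds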;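 also: AP2 carries R879A mutation and is captured from E. coli lysate; bead-bound FITC arrestin peptide fluorescence measuring arrestin peptide binding to AP2; 0% = DMSO wells and 100% = excess unlabeled arrestin peptide control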). The settings on record: FITC arrestin peptide, at 10 µM, stronger effect = higher value, AP2 beta2 appendage fragment, R879A mutant.
A short description of test [12]: cytosolic pH regulators acting via V-ATPase – S. cerevisiae, pHLuorin, HTS validation (AID 504600; in the data active = response above about 15%;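 also: plate controls were DMSO for no effect and reference compound for full effect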). The settings on record: V-ATPase proton transport, at 10 µM, stronger effect = higher value.
Test [13] concerns anti-desmoglein-3 scFv antibody binding to human DSG3. The test is described as follows: blockers of pathogenic pemphigus antibody–desmoglein-3 binding – biochemical, validation compound set, bead-based, flow cytometry, pilot screen (AID 588368;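 active = binding below the plate cutoff, the plate median minus 3 SD, with a reading above zero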;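 also: signal is the median channel fluorescence of bead-bound GFP antibody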). The settings on record: Protein G beads, DSG3-Fc, scFv-GFP binding, at 10 µM, stronger effect = lower value.
Test [14] is described as follows: Nile Red efflux blockade in pump-expressing yeast – validation compound set, multiplex, phenotypic, pilot screen (AID 588506).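 Also: Nile Red retained in cells so higher fluorescence means more efflux inhibition; 0 = negative control wells and 1 = enniatin B 25 µM full block.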 The settings on record: S. cerevisiae pump-expressing triplex, Nile Red efflux flow cytometry; at 10 µM; stronger effect = higher value; the pumps come from Candida albicans.
For test [15], the target named is ATP-binding cassette sub-family B member 6 (Homo sapiens) (UniProt Q9NP58). The experiment in a line: blockers of ABCB6-driven porphyrin uptake – K562-ABCB6 cells, flow cytometry, validation set, pilot screen (AID 588550;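 active = inhibition above the screen-wide mean plus 3 SD, about 51%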;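 also: 0% = DMSO wells and 100% = benzethonium chloride 70 µM positive control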). Conditions: K562-ABCB6 porphyrin accumulation, 1 h, at 10 µM, stronger effect = higher value.
Test [16] can be described thus: AML differentiation inducers, ER-HoxA9 marrow cells – cell-based, GFP/MAC1 double positive, flow cytometry, validation set, primary screen (AID 588685;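 active = differentiation response of at least 50%, scaled between solvent and reference control, from cells with both markers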;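 also: compound exposure lasts four days before antibody staining and flow analysis; 0% = DMSO wells and 100% = 5 µM fulvestrant positive control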). Conditions: stronger effect = higher value, normalized: vehicle 0, fulvestrant 100.

Molecules are shown by their SMILES. Records with an inconclusive call do not appear. Activity calls are given as the source filed them.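 The calls were made as follows, unless noted: active = efflux inhibition above 0.42, the validation set average plus 4 SD; inconclusive = no clear call, values can overlap the other calls; inactive = the rest.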

Sequence of ATP-binding cassette sub-family B member 6 (Homo sapiens) (Q9NP58 whole entry, looked up): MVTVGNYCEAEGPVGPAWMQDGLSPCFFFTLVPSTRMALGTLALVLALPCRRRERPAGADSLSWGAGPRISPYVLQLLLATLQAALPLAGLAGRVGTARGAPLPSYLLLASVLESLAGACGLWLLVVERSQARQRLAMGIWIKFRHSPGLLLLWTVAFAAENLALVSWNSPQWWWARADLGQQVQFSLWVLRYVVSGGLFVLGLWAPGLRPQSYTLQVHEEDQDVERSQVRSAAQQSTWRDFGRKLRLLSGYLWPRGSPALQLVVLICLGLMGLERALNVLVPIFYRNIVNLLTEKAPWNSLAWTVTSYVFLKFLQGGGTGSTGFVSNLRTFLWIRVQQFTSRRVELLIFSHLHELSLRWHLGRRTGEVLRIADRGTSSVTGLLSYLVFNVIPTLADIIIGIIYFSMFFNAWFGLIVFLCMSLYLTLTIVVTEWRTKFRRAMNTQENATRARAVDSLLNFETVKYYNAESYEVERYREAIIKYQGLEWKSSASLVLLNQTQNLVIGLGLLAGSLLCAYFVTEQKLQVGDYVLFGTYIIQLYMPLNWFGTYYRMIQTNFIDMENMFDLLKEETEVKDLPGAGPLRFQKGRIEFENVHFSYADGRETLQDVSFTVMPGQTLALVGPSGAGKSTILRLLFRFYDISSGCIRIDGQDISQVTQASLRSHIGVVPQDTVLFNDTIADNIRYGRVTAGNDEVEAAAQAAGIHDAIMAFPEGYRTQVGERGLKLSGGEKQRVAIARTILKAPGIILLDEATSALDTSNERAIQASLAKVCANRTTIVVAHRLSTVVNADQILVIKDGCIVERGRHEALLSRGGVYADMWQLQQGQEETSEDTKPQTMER
Sequence of Beta-2 adrenergic receptor (Homo sapiens) (P07550 whole entry, looked up): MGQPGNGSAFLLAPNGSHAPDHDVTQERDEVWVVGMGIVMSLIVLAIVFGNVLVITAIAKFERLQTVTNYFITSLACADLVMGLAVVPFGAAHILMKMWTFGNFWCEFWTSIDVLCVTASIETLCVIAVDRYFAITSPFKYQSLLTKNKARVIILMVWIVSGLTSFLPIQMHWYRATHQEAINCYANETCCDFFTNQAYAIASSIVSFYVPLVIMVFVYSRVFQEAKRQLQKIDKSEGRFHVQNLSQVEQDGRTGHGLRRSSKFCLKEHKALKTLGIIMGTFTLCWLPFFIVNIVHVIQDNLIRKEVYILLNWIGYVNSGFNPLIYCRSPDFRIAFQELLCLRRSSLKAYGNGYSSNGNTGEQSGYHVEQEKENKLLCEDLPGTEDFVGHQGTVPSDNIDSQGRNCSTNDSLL
Sequence of Integrin beta-1 (Homo sapiens) + Integrin alpha-4 (Homo sapiens) (P05556 whole entry, looked up): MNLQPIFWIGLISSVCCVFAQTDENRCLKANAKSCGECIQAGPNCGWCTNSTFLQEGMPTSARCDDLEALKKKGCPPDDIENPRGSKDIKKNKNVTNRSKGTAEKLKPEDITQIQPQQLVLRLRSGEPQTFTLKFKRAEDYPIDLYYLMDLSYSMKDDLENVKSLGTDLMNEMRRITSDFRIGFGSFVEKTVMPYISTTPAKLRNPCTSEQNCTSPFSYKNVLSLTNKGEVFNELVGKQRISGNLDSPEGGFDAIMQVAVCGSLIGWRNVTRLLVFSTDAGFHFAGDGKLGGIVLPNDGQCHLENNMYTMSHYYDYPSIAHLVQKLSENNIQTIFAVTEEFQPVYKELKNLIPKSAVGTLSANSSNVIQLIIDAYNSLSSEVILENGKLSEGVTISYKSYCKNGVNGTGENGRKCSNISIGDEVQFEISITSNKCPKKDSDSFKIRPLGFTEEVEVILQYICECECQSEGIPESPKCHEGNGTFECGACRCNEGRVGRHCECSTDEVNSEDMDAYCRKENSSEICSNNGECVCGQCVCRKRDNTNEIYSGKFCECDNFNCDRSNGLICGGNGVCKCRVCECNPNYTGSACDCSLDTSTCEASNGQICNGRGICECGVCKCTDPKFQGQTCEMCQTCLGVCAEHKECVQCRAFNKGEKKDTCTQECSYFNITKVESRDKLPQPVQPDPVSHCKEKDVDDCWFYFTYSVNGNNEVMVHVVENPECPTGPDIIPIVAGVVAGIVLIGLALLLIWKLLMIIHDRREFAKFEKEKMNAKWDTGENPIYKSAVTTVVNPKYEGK
Sequence of Integrin beta-1 (Homo sapiens) + Integrin alpha-4 (Homo sapiens) (P13612 whole entry, looked up): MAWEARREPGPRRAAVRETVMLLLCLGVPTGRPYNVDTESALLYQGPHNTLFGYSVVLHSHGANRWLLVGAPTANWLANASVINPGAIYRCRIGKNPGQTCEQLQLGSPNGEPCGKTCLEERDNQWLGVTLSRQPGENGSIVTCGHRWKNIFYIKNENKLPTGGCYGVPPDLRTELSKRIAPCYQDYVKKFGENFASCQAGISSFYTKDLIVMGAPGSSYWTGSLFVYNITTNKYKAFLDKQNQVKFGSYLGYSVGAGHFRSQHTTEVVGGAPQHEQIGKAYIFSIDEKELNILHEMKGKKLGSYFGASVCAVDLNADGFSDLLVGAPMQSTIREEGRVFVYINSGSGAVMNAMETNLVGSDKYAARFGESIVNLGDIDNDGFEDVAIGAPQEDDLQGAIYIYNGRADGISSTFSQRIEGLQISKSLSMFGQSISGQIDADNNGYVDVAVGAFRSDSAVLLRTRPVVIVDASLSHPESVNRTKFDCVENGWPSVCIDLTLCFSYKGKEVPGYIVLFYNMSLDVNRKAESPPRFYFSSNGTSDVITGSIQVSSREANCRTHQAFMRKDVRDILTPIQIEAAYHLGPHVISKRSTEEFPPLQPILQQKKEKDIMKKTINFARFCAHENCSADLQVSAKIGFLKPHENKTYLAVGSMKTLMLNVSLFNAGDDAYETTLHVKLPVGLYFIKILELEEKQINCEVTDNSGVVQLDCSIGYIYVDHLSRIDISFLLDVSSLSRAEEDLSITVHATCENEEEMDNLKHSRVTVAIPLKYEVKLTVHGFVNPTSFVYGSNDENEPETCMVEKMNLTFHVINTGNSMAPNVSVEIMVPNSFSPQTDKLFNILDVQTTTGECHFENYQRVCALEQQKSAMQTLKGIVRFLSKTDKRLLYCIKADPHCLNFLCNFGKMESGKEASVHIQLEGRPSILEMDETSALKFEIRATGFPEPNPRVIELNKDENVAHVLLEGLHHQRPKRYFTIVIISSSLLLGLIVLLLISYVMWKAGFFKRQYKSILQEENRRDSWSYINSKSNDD
Sequence of AP-2 complex subunit beta (Homo sapiens) (P63010 whole entry, looked up, the tested form may be a part, one chain of several): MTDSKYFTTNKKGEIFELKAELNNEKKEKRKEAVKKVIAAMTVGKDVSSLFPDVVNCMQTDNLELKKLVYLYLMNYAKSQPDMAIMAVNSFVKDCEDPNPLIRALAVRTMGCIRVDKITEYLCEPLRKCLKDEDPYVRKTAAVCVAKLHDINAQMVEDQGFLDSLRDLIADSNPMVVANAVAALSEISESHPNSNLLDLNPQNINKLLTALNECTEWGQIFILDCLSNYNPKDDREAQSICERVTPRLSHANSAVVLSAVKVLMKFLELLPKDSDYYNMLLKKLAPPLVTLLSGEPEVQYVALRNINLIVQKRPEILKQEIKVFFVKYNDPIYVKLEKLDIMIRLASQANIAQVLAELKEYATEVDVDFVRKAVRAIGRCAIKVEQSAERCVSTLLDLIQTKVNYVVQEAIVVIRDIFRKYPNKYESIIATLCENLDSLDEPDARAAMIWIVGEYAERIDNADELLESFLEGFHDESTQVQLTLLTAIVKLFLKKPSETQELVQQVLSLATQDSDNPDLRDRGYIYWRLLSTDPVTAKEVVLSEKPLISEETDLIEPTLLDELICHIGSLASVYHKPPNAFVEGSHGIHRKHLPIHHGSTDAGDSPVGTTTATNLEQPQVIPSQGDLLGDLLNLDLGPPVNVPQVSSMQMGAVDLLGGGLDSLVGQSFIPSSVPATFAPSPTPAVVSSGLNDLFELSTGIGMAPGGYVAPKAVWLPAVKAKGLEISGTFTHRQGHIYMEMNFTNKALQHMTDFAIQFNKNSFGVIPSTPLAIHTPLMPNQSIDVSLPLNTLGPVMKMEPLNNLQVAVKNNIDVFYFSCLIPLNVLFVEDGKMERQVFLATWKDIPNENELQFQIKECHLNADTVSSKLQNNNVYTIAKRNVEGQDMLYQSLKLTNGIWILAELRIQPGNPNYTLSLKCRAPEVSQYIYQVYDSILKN
Sequence of Beta-adrenergic receptor kinase 1 (Homo sapiens) (P25098 whole entry, looked up): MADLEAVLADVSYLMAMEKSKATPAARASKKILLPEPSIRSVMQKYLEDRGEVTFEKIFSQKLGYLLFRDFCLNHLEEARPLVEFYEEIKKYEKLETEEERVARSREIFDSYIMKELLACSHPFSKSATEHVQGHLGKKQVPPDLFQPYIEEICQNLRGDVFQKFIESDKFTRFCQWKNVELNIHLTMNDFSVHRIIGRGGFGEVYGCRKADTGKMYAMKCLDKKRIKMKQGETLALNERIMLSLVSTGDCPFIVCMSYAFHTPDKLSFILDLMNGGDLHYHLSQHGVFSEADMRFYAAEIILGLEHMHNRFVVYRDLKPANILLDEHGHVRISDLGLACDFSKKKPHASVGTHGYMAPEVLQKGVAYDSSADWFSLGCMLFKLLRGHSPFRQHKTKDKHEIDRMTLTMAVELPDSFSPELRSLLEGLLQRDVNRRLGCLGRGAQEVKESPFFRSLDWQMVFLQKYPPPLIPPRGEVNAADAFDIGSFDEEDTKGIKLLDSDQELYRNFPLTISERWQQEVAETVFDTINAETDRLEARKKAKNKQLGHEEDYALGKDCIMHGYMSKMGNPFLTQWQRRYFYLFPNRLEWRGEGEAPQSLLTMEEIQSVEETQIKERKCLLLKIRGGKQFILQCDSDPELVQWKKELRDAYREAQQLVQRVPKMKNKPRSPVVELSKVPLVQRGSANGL

For the compound `COc1ccc(-c2nnc(-c3cc4c(ccc5ccccc54)oc3=O)o2)cc1`, in test [1], the percent of DMSO control GFP was 101% (inactive). Also, the GFP response vs DMSO was 93% (inactive) in [2] and 89.7% (inactive) in test [4]. In addition, in test [3], the percent response of DMSO control was 96.7% (inactive). Also, the GFP response, % of DMSO in test [5] is 98% (inactive). In [6], the double positive events came to 61%. Moreover, in test [6], the vesicle binding response was 244% (inactive). The results for the inhibition in [7], in [11] and in [15] were -20.9% (inactive), 6.88% (inactive) and 0% (inactive), respectively. Also, in test [8], the superoxide response (% of plate) is 75.6% (inactive). The aptamer binding inhibition in test [9] was -1% (inactive). Besides, the response is 50.8% (active) in [10] and 1% (inactive) in [12]. Further, the binding (% of control) in [13] was 97.2% (inactive). The efflux inhibition (fraction of control) in [14] was 0.08 (inactive). In addition, the differentiation response in [16] is -0.8% (inactive).
For the compound `O=C(/C=C/c1ccccc1)NC(=O)c1ccccc1O`, the percent of DMSO control GFP in [1] was 106% (inactive). For the same compound, the values for the GFP response vs DMSO in test [2] and in test [4] were 104% (inactive) and 121% (inactive), respectively. In test [3], the percent response of DMSO control was 104% (inactive). Further, the GFP response, % of DMSO in test [5] was 94.2% (inactive). The compound further had a double positive events in test [6] of 59.9%. Moreover, the vesicle binding response in [6] is 128% (inactive). Further, the inhibition is 4.27% (inactive) in test [7], 15.2% (inactive) in [11] and 0% (inactive) in [15]. The superoxide response (% of plate) in test [8] is 111% (inactive). For the same compound, the aptamer binding inhibition in test [9] is -4% (inactive). For the same compound, the response in test [10] is 5.9% (inactive); in [12] it was -7.97% (inactive). Further, the binding (% of control) in test [13] was 102% (inactive). In addition, in test [14], the efflux inhibition (fraction of control) is 0.07 (inactive). In addition, in test [16], the differentiation response is -10.4% (inactive).
On to `COc1ccc(NC(=O)Nc2ccc(C(C)C)cc2)cc1`, for which the percent of DMSO control GFP in test [1] was 104% (inactive). Also, the values for the GFP response vs DMSO in [2] and in test [4] were 103% (inactive) and 95.9% (inactive), respectively. In test [3], the percent response of DMSO control is 101% (inactive). Besides, in [5], the GFP response, % of DMSO is 88.6% (inactive). The same compound displayed a double positive events in test [6] of 56.2%. For the same compound, in test [6], the vesicle binding response is 126% (inactive). Besides, the inhibition in [7] is 20.4% (inactive); in test [11], -5.4% (inactive); in test [15] it was -11% (inactive). The superoxide response (% of plate) in [8] was 98.7% (inactive). Further, in [9], the aptamer binding inhibition is 7% (inactive). For the same compound, the results for the response in [10] and in test [12] were 2.17% (inactive) and -1.78% (inactive), respectively. In addition, the binding (% of control) in [13] was 97.3% (inactive). In addition, the efflux inhibition (fraction of control) in test [14] was 0.03 (inactive). For the same compound, the differentiation response in test [16] is 2.74% (inactive).
As to `NC(=O)N1c2ccccc2CC(=O)c2ccccc21`, in test [1], the percent of DMSO control GFP is 103% (inactive). In addition, the GFP response vs DMSO in [2] was 102% (inactive); in test [4] it was 92.6% (inactive). Further, in [3], the percent response of DMSO control was 102% (inactive). The GFP response, % of DMSO in test [5] was 102% (inactive). For the same compound, in [6], the double positive events was found to be 64.1%. In test [6], the vesicle binding response is 200% (inactive). The inhibition in test [7] is 6.95% (inactive); in test [11], -3.95% (inactive); in test [15], 2% (inactive). Moreover, the superoxide response (% of plate) in test [8] was 106% (inactive). Also, the aptamer binding inhibition in test [9] was 2% (inactive). The response in test [10] is 0.79% (inactive); in test [12], -2.65% (inactive). The binding (% of control) in [13] was 97.3% (inactive). The efflux inhibition (fraction of control) in test [14] is -0.14 (inactive). In [16], the differentiation response was -6.03% (inactive).
`CC(CCc1ccccc1)NC(=O)/C=C/c1ccccc1` (stereo not given): in [1], the percent of DMSO control GFP is 92.6% (inactive). Further, the GFP response vs DMSO in [2] was 132% (inactive); in test [4], 92.4% (inactive). The percent response of DMSO control in test [3] was 107% (inactive). For the same compound, in [5], the GFP response, % of DMSO is 81.7% (inactive). In test [6], this compound had a double positive events of 61.8%. In addition, in [6], the vesicle binding response was 129% (inactive). In addition, the inhibition in [7] is 1.61% (inactive); in test [11], -0.16% (inactive); in [15], 12% (inactive). For the same compound, the superoxide response (% of plate) in test [8] was 91.7% (inactive). Besides, the aptamer binding inhibition in [9] was 5% (inactive). For the same compound, the response in [10] is -12.9% (inactive); in [12] it was 1.44% (inactive). Besides, the binding (% of control) in [13] was 103% (inactive). Moreover, the efflux inhibition (fraction of control) in test [14] is -0.13 (inactive). Further, in test [16], the differentiation response was 0% (inactive).
